Sampled rows, rich in hits. Any-hit rate of the full collection: about 3.9%.
HT1080 IDH1KD tx – kills HT-1080 cells with IDH1 knockdown. HT-1080 IDH1 knockdown viability, ATP luminescence, 48 h. 360,000 tested, 2% active. Potency, µM (series often up to 46.1 µM), for inactives: at the highest dose activity, negative = toxicity, usual class: cytotoxic. AID 686971;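 further: 0% = DMSO wells and -100% = cell-free medium wells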
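Assay cells: HT-1080 with IDH1 knockdown, 750 per well, RPMI/5% FBS. Exposure: 48 h at 37 °C following 2 h pre-incubation. Read: CellTiter-Glo luminescence; fitted concentration-response, curve class assigned.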
ATXN2 expr inh – ATXN2 expression inhibition | HEK-293 ATXN2-luciferase reporter, luminescence, 24 h | Potency, µM (highest dose often 57 µM), for the others: at the highest dose activity change, negative = inhibition, usual class: inhibitors | 360,000 tested, 0.72% active; further: on the % scale 0 is the no-effect control and ±100 the full control effect; nearly all actives have a fitted effect of over 55% in size
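ATXN2-luciferase reporter cells (luciferase flanked by upstream and downstream ATXN2 gene portions) were treated 24 h at 37 °C with compounds at up to 57 uM. SteadyGlo luminescence gave expression; GF-AFC fluorescence gave viability.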
S2 tox – viability counter-screen for ATXN expression inhibitors; Potency, µM (doses to about 56.7 µM), hits mostly cytotoxic; S2 cells (HEK-293 line with an ATXN2-luciferase reporter) viability, CellTiter-Fluor protease fluorescence, 24 h; 400,000 tested, 0.49% active; AID 651635; further: nearly all actives have a fitted effect of over 40% in size
HT1080NT lethal – kills 2HG-producing HT-1080-NT fibrosarcoma cells. HT-1080-NT fibrosarcoma viability, CellTiter-Glo ATP luminescence, 48 h. Potency, µM (highest dose often 46.1 µM), without a hit: at the highest dose activity, negative = less viability, most hits filed as cytotoxic. 360,000 tested, 1.6% active. AID 686970;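 further: NT is the 2HG producing partner of a matched IDH1 knockdown line; 0% = DMSO-treated cells and -100% = media-only wells without cells; nearly all actives have a fitted effect of over 55% in size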
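Viability of the 2HG-overproducing fibrosarcoma line after 48 hours of compound exposure at 37 degrees C was determined by luminescence with CellTiter-Glo, and concentration-effect curves were then fitted and categorized.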
HepG2 viability – kills HepG2 cells in TGF-b inhibitor counter-screen; HepG2 CAGA-GFP viability, ATP luminescence, 18 h; Potency, µM (doses to about 46.1 µM), for the others: at the highest dose activity change, negative = cytotoxicity, actives largely listed as cytotoxic; 410,000 tested, 0.76% active
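HepG2 CAGA-GFP cells (1000/well, DMEM with 1% FBS) received compound, then TGF-beta at 500 pg/mL final, and were incubated 18 hours at 37 degrees C. Viability was read by CellTiter-Glo luminescence. Media-only wells were set as complete cell-killing and DMSO as no toxicity.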
TGFb SMAD3 inh – inhibitors of TGF-b signaling; HepG2 CAGA-GFP TGF-b/SMAD3 reporter, GFP fluorescence, 18 h; TGF-beta stimulated, 500 pg/mL final; Potency, µM (series often up to 46.1 µM), for the others: at the highest dose activity, negative = inhibition, most hits filed as inhibitors; 410,000 tested, 1.2% active; AID 588855; further: on the % scale 0 is the no-effect control and ±100 the full control effect; nearly all actives have a fitted effect of over 65% in size
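TGF-beta reporter screen: HEPG2 CAGA-GFP, 1% FBS, 500 pg/mL TGF-beta final, 18 h; per-cell GFP summed per well; curves fitted and categorized by class.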
Active calls of the source: *; i = inactive; u = inconclusive; x = no result given. The call rests on the fitted dose curve; in most records, active means well fitted curve in the direction sought with a large enough effect; inconclusive means small, poorly fitted or top-dose-only effect, or another doubt; inactive means no such curve, though single readings can be large; an effect the other way counts as inactive or inconclusive. Potency means the concentration at half of the fitted maximal effect.

SMILES | HT1080 IDH1KD tx | ATXN2 expr inh | S2 tox | HT1080NT lethal | HepG2 viability | TGFb SMAD3 inh
Cc1ccc(-c2c[n+](CC(=O)c3ccc(Br)cc3)c3n2CCCCC3)cc1 | u | u | u | 20.6µM* | -22.4% | -27.2%
O=C(O)[C@H](O)[C@@H](O)[C@H](O[C@@H]1O[C@H](CO)[C@H](O)[C@H](O)[C@H]1O)[C@H](O)CO | x | 5.4% | i | x | x | x
O=C(C[C@@H]1C[C@H]2c3cc(NC(=O)C4CCC4)ccc3O[C@H]2[C@@H](CO)O1)NCc1ccc(-c2ccccc2)cc1 | u | u | u | u | 15.8µM* | u
CC(C)N=c1scc(-c2ccco2)n1/N=C/c1ccc(O)c(O)c1 | -22.1% | 0.0% | 31.6µM* | -8.6% | -63.9% | u
Oc1ccc(-c2cc(-c3ccc(O)cc3)nc(-c3ccccc3)n2)cc1 | u | -22.9% | i | 11.6µM* | -56.7% | u
Cc1cccc(-n2c(SCC(N)=O)nc3c(c2=O)C2(CCCC2)Cc2ccccc2-3)c1 | u | -9.7% | i | u | 13.8% | u
CCc1ccc(NC(=O)c2ccc(Cn3nc(N4CCN(c5ccccc5)CC4)ccc3=O)o2)cc1 | x | x | x | x | -35.9% | u
CCC(O)CNC(=O)c1cnn(-c2ncc3c(n2)-c2ccccc2CCC3)c1C1CC1 (configuration not stated) | x | x | i | x | x | x
COc1ccc(C(=O)Nc2ccc3c(c2)N(C2CCCC2)C(=O)c2ccccc2S3)cc1OC | x | 95.2% | u | x | -3.6% | 20.6%
C(=N\n1cnnc1)/c1cn(Cc2ccccc2)c2ccccc12 | u | -16.2% | i | -29.8% | -74.3% | 12.6µM*
CS(=O)(=O)c1ccc2nc(NC(=O)CCS(=O)(=O)c3ccccc3)sc2c1 | 20.6µM* | u | 31.6µM* | -25.8% | 7.08µM* | u
NC(=O)C1CCN(C(=O)N2c3ccccc3Sc3ccccc32)CC1 | 14.0% | -9.7% | i | -21.1% | -40.7% | -16.9%
COc1cccc(CNC(=O)CSc2nc3ccccc3nc2Cc2ccccc2)c1 | x | 2.5% | i | x | -16.4% | 1.1%
Cc1ccc(C)c(N2CCN(C(=O)c3ccc(CS(=O)(=O)c4ccccc4C)o3)CC2)c1 | 10µM* | -35.1% | u | u | -44.5% | -18.3%
O=C(O)CSCC(=O)Nc1ccc(Cl)cc1C(F)(F)F | 23.3% | -0.1% | i | 0.9% | 6.5% | 4.6%
COC(=O)N1C(=O)[C@@](c2ccc(OC)cc2)(C(C)C)N1C(=O)OC | -14.3% | -6.0% | u | -18.6% | -19.8% | u
CCc1nnc(NC(=O)c2ccccc2NC(=O)C2CCN(C(=O)c3ccco3)CC2)s1 | x | x | x | x | 3.8% | 1.5%
C#CCOCCOCCOCCNc1nc(N2CCN(C(=O)CCCCCCCCCCNC(=O)[C@H]([C@@H](C)CC)n3cc(CCCCN=C(N)N)nn3)CC2)nc(N2CCN(C(=O)CCCCCCCCCCNC(=O)[C@@H]([C@H](C)O)n3cc(C)nn3)CC2)n1 | 25.9µM* | -1.2% | u | u | -61.4% | u
COc1ccccc1Nc1nn2c(=O)c3ccc(C(=O)NCCc4ccccc4)cc3nc2s1 | x | x | x | x | 3.16µM* | 2.24µM*
COc1c(C)cc(Br)cc1C(=O)Nc1cccc(-c2nc3ncccc3o2)c1 | -2.7% | 22.4µM* | 31.6µM* | 11.8% | -13.4% | -8.2%
Cc1ccc(OCc2ccc(C(=O)NCc3cccnc3)cc2)cc1C | 18.4µM* | x | i | u | 0.7% | u
CCn1c(=O)cc(SCC(=O)Nc2cc(Cl)ccc2OC)c2ccccc21 | x | u | u | x | -33.8% | u
O=C(C1CCN(c2ncnc3c2nc2n3CCCCC2)CC1)N1CCN(c2cccc(Cl)c2)CC1 | -27.5% | x | 17.8µM* | u | -30.2% | u
COc1ccc(OC)c(/C=C/c2cc3ccccc3c[n+]2C)c1 | x | x | x | x | -70.2% | -5.4%
Cc1ccccc1[C@H](NC1c2ccccc2C=Cc2ccccc21)P(=O)(c1ccccc1)c1ccccc1 | 13µM* | u | u | 14.6µM* | x | x
O=C(OCc1ccccc1)N1CCN(/[N+]([O-])=N/Oc2ccc([N+](=O)[O-])cc2[N+](=O)[O-])CC1 | x | x | x | x | -107.7% | u
